Test results from PubChem BioAssay (NCI).
Compounds without any hit were thinned out: in the full panel of roughly 79,000, 15% have a hit. Calls of active or inactive are those of the source. Rule as the data show it: active = growth inhibition above about 70%; inactive = the rest.

Assays:
[1] = NCI Yeast Anticancer Drug Screen. Data for the mec2-1 strain (AID 157); conditions: S. cerevisiae mec2-1 strain, active compounds read high
How it was run: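 Test agents were screened against the mec2-1 yeast strain, with defined DNA repair or cell cycle alteration. Growth was scored as inhibition against vehicle-only controls.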

[2] = NCI Yeast Anticancer Drug Screen. Data for the rad14 strain (AID 159);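 also: 0% = growth of vehicle-treated control cultures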; conditions: S. cerevisiae rad14 strain growth inhibition, active compounds read high
How it was run: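 DNA repair-defective yeast, compound-exposed; % growth inhibition derived by comparison with vehicle-treated controls.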

[3] = NCI Yeast Anticancer Drug Screen. Data for the sgs1 mgt1 strain (AID 161);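 also: 0% = growth of cultures given vehicle only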; conditions: S. cerevisiae sgs1 mgt1 strain, active compounds read high
How it was run: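 Read-out: growth inhibition vs vehicle controls. Cells: mutant yeast strain deficient in DNA damage repair.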

[4] = NCI Yeast Anticancer Drug Screen. Data for the CLN2oe strain (AID 163);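 also: 0% = growth of vehicle-only control cultures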; conditions: S. cerevisiae CLN2oe strain, active compounds read high
How it was run: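 Here, growth inhibition in a cell-cycle-altered yeast strain after compound exposure was quantified against vehicle control growth.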

[5] = NCI Yeast Anticancer Drug Screen. Data for the cln2 rad14 strain (AID 165);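 also: 0% = growth equal to vehicle treated cultures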; conditions: S. cerevisiae cln2 rad14 strain, active compounds read high
How it was run: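 Growth of compound-exposed yeast (cln2 rad14 genotype) measured and expressed as inhibition relative to vehicle.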

[6] = NCI Yeast Anticancer Drug Screen. Data for the bub3 strain (AID 167); conditions: S. cerevisiae bub3 mutant strain, active compounds read high
How it was run: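 In this screen, a yeast mutant lacking normal mitotic checkpoint function is challenged with compound. Relative growth versus vehicle gives the inhibition value.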

[7] = NCI Yeast Anticancer Drug Screen. Data for the wt2 strain (AID 169);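 also: 0% = growth of vehicle-treated yeast cultures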; conditions: S. cerevisiae wt2 strain growth inhibition, active compounds read high
How it was run: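 Genetically defined yeast strains from a DNA-repair/cell-cycle panel were used. Compound-exposed yeast growth was measured, and the inhibition was calculated relative to vehicle treatment.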

[8] = NCI Yeast Anticancer Drug Screen. Data for the mlh1 strain (AID 171);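 also: 0% = growth of vehicle-treated control cultures of the same strain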; conditions: S. cerevisiae mlh1 strain growth inhibition, active compounds read high
How it was run: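 Here the genetically defined yeast mutant is grown with each compound, and the extent to which its growth falls below that of vehicle-exposed cells is reported.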

[9] = NCI Yeast Anticancer Drug Screen. Data for the sgs1 strain (AID 173);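 also: 0% = growth of vehicle-only control cultures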; conditions: S. cerevisiae sgs1 mutant, active compounds read high
How it was run: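 Relative growth inhibition, referenced to vehicle, was determined in a yeast strain with a defined alteration affecting DNA damage repair or cell cycle control after compound exposure.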

[10] = NCI Yeast Anticancer Drug Screen. Data for the mlh1 rad18 strain (AID 175); conditions: S. cerevisiae mlh1 rad18 strain growth inhibition, active compounds read high
How it was run: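 In this whole-cell yeast screen, a strain with altered DNA damage repair is challenged with compound, and its growth is measured against matched vehicle-treated controls.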

[11] = NCI Yeast Anticancer Drug Screen. Data for the rad18 strain (AID 177); conditions: S. cerevisiae rad18 mutant growth inhibition, active compounds read high
How it was run: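 Screen uses a yeast strain with a defined lesion in DNA damage repair; compound effect is read as loss of growth compared to untreated vehicle cultures.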

[12] = NCI Yeast Anticancer Drug Screen. Data for the rad52 strain (AID 147);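 also: 0% = growth of vehicle-treated control cultures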; conditions: S. cerevisiae rad52 mutant growth inhibition, active compounds read high
How it was run: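 Measured: yeast growth inhibition. System: strain with a defined DNA damage repair alteration. Reference: vehicle-treated control cultures.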

[13] = NCI Yeast Anticancer Drug Screen. Data for the wt1 strain (AID 149);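 also: 0% = growth of vehicle-treated wt1 cultures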; conditions: S. cerevisiae wt1 strain (SPY 50644) growth inhibition, active compounds read high
How it was run: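 wt1 strain grown with compound or vehicle; inhibition taken from the growth difference.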

[14] = NCI Yeast Anticancer Drug Screen. Data for the mgt1 strain (AID 153); conditions: S. cerevisiae mgt1 mutant growth inhibition, active compounds read high
How it was run: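 After exposure of the mgt1 yeast mutant to compound, growth was measured and reported as inhibition compared with vehicle controls.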

[15] = NCI Yeast Anticancer Drug Screen. Data for the rad50 strain (AID 155);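 also: 0% = growth of vehicle-only cultures of the same strain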; conditions: S. cerevisiae rad50 strain growth inhibition, active compounds read high
How it was run: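 DNA repair mutant yeast, compound exposure, growth read-out; inhibition is taken relative to vehicle.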

[16] = at 5.0 µM (retest, dose inferred, filed as 0.5)
[17] = at 50.0 µM (retest, dose inferred, filed as 5.0)

Measured: growth inhibition

C[CH2][Sn]1([CH2]C)[O]C2C(O)OC(CO)C(O)C2[O]1 (stereo unspecified)
inactive: [1]; at 100.0 µM 67% | [2]; at 1.2 µM 1% | [2]; at 3.7 µM -4% | [2]; at 11.0 µM 2% | [2]; at 33.0 µM -5% | [2]; at 100.0 µM 15% | [3]; [16] 22% | [3]; at 50.0 µM 53.5% | [4]; at 1.2 µM -53% | [4]; at 3.7 µM -73% | [4]; at 11.0 µM -69% | [4]; at 33.0 µM -100% | [4]; at 100.0 µM 45% | [5]; [16] -1% | [5]; [17] 37% | [5]; at 50.0 µM 63.6% | [6]; at 1.2 µM 3% | [6]; at 3.7 µM 4% | [6]; [16] 6% | [6]; at 11.0 µM 10% | [6]; at 33.0 µM 8% | [6]; [17] 69% | [6]; at 50.0 µM 55.6% | [6]; at 100.0 µM 63% | [7]; at 1.2 µM -58% | [7]; at 3.7 µM -42% | [7]; at 11.0 µM -27% | [7]; at 33.0 µM 15% | [8]; at 1.2 µM -2% | [8]; at 3.7 µM -2% | [8]; at 11.0 µM -4% | [8]; at 33.0 µM -12% | [8]; at 100.0 µM 39% | [9]; at 1.2 µM -12% | [9]; at 3.7 µM -5% | [9]; at 11.0 µM -8% | [9]; at 33.0 µM 16% | [9]; at 100.0 µM 59% | [10]; [16] 26% | [11]; at 1.2 µM 11% | [11]; at 3.7 µM 0% | [11]; at 11.0 µM 8% | [11]; at 33.0 µM 23%
active: [3]; [17] 71% | [7]; at 100.0 µM 82% | [10]; [17] 88% | [10]; at 50.0 µM 72.5% | [11]; at 100.0 µM 73%

NC1=NCC(c2ccc(Cl)cc2)O1 (stereo unspecified)
inactive: [12]; at 1.2 µM -4% | [12]; at 3.7 µM -2% | [12]; at 11.0 µM -5% | [12]; at 33.0 µM -8% | [12]; at 100.0 µM 47% | [13]; at 1.2 µM -5% | [13]; at 3.7 µM -4% | [13]; at 11.0 µM -7% | [13]; at 33.0 µM -5% | [13]; at 100.0 µM 3% | [14]; at 1.2 µM -3% | [14]; at 3.7 µM -4% | [14]; at 11.0 µM -2% | [14]; at 33.0 µM 5% | [14]; at 100.0 µM 50% | [15]; at 1.2 µM -1% | [15]; at 3.7 µM -4% | [15]; [16] -151% | [15]; at 11.0 µM 7% | [15]; at 33.0 µM 11% | [15]; [17] 17% | [15]; at 50.0 µM 57.8% | [15]; at 100.0 µM 49% | [1]; at 1.2 µM 1% | [1]; at 3.7 µM -1% | [1]; [16] -51% | [1]; at 11.0 µM 3% | [1]; at 33.0 µM 1% | [1]; [17] 10% | [1]; at 50.0 µM 13.3% | [1]; at 100.0 µM 44% | [2]; at 1.2 µM -2% | [2]; at 3.7 µM -3% | [2]; at 11.0 µM -1% | [2]; at 33.0 µM 2% | [2]; at 100.0 µM 52% | [3]; [16] -62% | [3]; [17] 17% | [3]; at 50.0 µM 50.2% | [4]; at 1.2 µM -2% | [4]; at 3.7 µM -2% | [4]; at 11.0 µM 3% | [4]; at 33.0 µM 1% | [4]; at 100.0 µM 50% | [5]; [16] -64% | [5]; [17] 7% | [5]; at 50.0 µM 31.1% | [6]; at 1.2 µM -11% | [6]; at 3.7 µM -9% | [6]; [16] -76% | [6]; at 11.0 µM -4% | [6]; at 33.0 µM -6% | [6]; [17] 27% | [6]; at 50.0 µM 39.4% | [6]; at 100.0 µM 49% | [7]; at 1.2 µM -1% | [7]; at 3.7 µM 0% | [7]; at 11.0 µM 0% | [7]; at 33.0 µM -1% | [7]; at 100.0 µM 47% | [8]; at 1.2 µM 7% | [8]; at 3.7 µM -5% | [8]; at 11.0 µM -5% | [8]; at 33.0 µM -4% | [8]; at 100.0 µM 47% | [9]; at 1.2 µM 0% | [9]; at 3.7 µM -1% | [9]; at 11.0 µM -2% | [9]; at 33.0 µM -2% | [9]; at 100.0 µM 48% | [10]; [16] -135% | [10]; at 50.0 µM 50.4% | [11]; at 1.2 µM -4% | [11]; at 3.7 µM -3% | [11]; at 11.0 µM -3% | [11]; at 33.0 µM -3% | [11]; at 100.0 µM 48%
active: [10]; [17] 81%
